What was measured:
Assay in all cases: log2 ratio of Biotin-Ahx-Ub-VS probe labelling (fragment/DMSO); higher = less target engagement (more negative = stronger competition), active = hit call of the paper (q ≤ 0.05, log2 ratio ≤ -1)
Settings in all cases: compound concentration: 200 uM; treatment time: 3 h
USP42 = target: T1, USP42 (UniProt Q9H9J4)
T1 sequence (whole entry): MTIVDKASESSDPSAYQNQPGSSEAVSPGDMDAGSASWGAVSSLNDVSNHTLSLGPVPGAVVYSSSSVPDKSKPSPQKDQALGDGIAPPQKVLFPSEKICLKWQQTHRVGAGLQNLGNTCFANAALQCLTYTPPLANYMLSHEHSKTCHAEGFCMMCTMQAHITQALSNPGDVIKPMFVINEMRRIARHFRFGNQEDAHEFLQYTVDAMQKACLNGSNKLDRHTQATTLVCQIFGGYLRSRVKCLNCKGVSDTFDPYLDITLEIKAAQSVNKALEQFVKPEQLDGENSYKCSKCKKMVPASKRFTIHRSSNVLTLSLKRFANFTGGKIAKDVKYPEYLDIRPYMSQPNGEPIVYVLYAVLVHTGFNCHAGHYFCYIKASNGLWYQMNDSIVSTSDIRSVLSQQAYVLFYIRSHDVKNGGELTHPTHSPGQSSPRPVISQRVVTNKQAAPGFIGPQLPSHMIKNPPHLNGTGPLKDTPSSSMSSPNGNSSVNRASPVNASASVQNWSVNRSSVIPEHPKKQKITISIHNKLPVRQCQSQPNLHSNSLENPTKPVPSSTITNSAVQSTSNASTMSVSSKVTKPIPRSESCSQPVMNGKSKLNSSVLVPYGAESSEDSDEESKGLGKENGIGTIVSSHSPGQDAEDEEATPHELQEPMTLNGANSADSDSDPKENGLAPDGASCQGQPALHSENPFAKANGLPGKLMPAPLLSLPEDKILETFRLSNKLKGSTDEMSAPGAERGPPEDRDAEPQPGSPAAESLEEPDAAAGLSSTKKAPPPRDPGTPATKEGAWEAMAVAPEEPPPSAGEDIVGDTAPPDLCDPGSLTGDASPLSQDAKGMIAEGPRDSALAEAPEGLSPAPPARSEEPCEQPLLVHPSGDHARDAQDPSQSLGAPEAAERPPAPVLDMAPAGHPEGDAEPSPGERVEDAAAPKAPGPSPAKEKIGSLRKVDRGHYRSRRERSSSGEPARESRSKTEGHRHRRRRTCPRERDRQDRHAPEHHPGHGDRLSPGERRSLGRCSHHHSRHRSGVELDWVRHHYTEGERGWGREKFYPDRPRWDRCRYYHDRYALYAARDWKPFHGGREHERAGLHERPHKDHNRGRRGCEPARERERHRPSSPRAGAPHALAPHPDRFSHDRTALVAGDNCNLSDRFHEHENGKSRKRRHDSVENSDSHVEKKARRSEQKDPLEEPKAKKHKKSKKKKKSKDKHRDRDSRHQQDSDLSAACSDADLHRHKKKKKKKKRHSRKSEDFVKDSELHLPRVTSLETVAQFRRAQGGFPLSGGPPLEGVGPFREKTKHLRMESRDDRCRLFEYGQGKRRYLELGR
Outline: (§1)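 HEK293T lysate (495 µg per sample, in Tris/CHAPS/IGEPAL buffer with protease inhibitors) was treated in triplicate with fragment at 200 µM or with DMSO for 3 h. It was then treated with Biotin-Ahx-Ub-VS (0.5 µM final) for 1 h. Labelled DUBs were NeutrAvidin-enriched, digested with LysC and trypsin, and run by diaPASEF LC-MS/MS. Spectronaut label-free quantities were global-median-normalised. Values are average log2 ratios fragment/DMSO by unpaired t-test, using proteins with ≥2 unique peptides.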

USP46 = USP46 (UniProt P62068)
USP46, sequence (P62068 whole entry): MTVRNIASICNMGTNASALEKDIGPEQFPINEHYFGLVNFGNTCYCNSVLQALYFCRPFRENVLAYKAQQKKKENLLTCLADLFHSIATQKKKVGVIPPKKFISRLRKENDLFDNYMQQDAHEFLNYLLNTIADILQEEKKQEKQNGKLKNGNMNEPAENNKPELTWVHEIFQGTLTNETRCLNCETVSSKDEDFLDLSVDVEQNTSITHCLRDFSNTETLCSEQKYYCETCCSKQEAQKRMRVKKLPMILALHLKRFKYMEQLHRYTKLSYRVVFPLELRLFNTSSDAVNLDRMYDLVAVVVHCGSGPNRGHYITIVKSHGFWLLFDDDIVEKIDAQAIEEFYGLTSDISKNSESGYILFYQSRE
Outline: as §1

USP47 = target: T2, USP47 (UniProt Q96K76)
T2 sequence (whole entry): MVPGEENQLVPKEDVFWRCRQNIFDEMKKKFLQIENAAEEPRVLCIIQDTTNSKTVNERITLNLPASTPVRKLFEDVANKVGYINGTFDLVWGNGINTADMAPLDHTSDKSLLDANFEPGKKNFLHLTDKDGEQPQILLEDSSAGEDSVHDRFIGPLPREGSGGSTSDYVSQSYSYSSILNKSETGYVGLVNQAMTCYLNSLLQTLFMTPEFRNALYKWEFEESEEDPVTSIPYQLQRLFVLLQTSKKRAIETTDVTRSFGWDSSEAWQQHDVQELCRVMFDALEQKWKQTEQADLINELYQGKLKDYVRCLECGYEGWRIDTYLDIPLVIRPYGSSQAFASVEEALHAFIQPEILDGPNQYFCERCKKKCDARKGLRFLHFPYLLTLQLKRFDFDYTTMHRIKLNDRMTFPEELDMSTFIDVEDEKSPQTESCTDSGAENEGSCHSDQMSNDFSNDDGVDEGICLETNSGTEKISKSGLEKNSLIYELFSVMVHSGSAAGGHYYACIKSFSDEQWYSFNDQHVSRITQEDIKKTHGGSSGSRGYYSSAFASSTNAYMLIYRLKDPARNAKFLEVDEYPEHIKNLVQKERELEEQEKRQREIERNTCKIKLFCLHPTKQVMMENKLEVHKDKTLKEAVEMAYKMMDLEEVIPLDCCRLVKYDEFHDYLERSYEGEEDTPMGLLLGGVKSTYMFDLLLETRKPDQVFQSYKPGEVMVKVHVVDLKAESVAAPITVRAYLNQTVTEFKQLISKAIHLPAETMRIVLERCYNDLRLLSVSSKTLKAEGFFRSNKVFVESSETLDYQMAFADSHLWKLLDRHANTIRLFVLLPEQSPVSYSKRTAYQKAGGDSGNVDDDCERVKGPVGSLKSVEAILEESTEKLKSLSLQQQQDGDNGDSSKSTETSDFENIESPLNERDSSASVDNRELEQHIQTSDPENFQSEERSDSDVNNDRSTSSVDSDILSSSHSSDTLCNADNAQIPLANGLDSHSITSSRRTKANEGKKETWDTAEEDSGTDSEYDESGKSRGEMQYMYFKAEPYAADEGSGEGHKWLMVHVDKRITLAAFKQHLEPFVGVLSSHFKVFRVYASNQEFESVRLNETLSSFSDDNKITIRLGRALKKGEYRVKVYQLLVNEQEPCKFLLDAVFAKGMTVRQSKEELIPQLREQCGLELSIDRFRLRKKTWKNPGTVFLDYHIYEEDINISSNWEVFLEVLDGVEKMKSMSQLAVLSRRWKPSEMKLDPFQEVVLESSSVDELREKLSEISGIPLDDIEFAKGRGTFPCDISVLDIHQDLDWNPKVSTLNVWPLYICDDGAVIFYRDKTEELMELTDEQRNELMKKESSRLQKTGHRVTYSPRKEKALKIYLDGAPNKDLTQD
Outline: as §1

USP48 = target: T3, USP48 (UniProt Q86UV5)
T3 sequence (whole entry): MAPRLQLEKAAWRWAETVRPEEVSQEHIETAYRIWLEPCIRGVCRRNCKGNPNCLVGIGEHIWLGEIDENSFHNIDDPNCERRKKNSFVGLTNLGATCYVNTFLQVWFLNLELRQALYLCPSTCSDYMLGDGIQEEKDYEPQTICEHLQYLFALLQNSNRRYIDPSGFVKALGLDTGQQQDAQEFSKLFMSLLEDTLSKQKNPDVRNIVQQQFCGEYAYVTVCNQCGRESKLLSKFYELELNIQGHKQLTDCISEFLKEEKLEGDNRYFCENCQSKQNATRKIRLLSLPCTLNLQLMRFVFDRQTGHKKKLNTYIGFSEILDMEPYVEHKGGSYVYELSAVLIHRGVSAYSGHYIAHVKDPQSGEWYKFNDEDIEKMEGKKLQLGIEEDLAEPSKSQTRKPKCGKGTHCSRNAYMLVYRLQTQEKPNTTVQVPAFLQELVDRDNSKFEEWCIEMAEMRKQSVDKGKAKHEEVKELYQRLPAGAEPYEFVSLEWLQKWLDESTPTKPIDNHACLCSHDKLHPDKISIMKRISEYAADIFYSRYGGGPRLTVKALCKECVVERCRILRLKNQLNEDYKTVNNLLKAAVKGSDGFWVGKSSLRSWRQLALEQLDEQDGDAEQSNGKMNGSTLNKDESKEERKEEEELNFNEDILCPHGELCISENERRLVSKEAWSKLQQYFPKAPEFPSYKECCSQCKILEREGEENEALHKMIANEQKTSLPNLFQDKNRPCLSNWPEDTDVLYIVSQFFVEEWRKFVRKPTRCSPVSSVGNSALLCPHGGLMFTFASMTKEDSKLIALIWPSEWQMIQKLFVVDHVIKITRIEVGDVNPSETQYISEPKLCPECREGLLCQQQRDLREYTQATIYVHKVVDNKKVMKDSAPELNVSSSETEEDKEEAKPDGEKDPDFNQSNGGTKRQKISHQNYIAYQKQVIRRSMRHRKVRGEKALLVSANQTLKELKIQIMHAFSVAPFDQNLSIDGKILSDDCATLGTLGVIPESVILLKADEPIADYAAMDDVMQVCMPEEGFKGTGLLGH
Outline: as §1

USP5 = target: T4, USP5 (UniProt P45974)
T4 sequence (whole entry): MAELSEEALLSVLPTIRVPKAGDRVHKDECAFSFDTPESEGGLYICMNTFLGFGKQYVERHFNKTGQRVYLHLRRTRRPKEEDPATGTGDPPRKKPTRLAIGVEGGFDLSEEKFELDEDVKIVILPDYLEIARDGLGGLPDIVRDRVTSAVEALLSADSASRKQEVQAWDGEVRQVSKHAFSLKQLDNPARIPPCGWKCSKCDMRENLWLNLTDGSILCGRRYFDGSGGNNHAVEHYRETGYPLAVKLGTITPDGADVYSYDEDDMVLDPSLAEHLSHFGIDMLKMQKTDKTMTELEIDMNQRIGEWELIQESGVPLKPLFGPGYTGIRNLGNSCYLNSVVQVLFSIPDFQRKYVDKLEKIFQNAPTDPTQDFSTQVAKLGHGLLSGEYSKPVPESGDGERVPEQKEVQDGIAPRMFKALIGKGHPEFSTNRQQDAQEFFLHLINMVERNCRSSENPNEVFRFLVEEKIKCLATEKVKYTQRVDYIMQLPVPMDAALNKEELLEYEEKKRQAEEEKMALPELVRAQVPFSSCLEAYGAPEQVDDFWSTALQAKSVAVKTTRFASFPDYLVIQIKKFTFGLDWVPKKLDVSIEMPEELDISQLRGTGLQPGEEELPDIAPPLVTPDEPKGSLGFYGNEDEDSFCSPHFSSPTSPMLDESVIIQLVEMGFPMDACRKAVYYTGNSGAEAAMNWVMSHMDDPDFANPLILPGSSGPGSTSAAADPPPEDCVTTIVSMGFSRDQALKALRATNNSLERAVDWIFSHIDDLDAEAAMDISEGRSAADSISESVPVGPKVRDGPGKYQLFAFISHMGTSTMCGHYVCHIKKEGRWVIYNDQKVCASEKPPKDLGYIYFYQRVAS
Outline: as §1

USP54 = USP54 (UniProt Q70EL1)
USP54, sequence (Q70EL1 whole entry): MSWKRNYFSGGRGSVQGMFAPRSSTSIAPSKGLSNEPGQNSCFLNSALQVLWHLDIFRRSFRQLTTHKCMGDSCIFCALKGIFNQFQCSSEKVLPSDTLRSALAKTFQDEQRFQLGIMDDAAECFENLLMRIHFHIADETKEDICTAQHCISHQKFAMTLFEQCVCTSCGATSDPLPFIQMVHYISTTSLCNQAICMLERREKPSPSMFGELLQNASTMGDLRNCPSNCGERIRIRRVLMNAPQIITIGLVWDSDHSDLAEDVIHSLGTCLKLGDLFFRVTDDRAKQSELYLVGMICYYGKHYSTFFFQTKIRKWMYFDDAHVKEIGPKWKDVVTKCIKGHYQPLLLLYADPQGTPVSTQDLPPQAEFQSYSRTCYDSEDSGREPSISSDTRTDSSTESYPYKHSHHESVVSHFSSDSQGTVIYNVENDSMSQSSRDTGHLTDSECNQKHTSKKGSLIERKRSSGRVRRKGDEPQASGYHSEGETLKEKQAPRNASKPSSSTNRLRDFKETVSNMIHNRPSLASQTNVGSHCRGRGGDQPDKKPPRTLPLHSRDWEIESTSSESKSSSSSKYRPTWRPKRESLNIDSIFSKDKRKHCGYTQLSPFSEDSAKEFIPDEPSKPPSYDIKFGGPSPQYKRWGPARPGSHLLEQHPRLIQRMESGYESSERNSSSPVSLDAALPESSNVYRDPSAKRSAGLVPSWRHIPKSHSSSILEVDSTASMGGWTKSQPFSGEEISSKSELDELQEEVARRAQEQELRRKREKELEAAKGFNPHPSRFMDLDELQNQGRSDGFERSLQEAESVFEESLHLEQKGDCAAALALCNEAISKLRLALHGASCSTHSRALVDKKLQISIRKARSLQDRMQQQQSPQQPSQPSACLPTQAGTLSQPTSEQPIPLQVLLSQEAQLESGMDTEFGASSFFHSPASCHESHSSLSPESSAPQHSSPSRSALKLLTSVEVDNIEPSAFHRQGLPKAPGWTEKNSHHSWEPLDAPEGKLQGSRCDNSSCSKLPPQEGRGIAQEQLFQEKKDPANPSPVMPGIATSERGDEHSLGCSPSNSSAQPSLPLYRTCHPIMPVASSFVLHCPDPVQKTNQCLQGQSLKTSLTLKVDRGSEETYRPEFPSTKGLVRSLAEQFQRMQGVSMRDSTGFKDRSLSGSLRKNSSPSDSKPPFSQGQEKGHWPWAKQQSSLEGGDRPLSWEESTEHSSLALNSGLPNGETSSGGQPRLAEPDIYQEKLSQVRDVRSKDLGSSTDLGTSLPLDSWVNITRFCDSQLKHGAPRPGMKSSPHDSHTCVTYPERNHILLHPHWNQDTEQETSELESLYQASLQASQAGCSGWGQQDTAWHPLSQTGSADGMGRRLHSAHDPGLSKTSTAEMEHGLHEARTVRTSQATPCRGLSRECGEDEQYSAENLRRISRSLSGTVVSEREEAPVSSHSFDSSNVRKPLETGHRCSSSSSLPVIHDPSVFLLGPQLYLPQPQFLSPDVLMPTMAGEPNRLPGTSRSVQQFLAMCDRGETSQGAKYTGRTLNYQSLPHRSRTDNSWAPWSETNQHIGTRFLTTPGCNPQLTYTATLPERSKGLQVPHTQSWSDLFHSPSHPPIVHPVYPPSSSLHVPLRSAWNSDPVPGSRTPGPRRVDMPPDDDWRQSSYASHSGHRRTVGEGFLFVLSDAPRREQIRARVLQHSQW
Outline: as §1

USP7 = USP7 (UniProt Q93009)
Outline: as §1

USP8 = target: T5, USP8 (UniProt P40818)
T5 sequence (whole entry): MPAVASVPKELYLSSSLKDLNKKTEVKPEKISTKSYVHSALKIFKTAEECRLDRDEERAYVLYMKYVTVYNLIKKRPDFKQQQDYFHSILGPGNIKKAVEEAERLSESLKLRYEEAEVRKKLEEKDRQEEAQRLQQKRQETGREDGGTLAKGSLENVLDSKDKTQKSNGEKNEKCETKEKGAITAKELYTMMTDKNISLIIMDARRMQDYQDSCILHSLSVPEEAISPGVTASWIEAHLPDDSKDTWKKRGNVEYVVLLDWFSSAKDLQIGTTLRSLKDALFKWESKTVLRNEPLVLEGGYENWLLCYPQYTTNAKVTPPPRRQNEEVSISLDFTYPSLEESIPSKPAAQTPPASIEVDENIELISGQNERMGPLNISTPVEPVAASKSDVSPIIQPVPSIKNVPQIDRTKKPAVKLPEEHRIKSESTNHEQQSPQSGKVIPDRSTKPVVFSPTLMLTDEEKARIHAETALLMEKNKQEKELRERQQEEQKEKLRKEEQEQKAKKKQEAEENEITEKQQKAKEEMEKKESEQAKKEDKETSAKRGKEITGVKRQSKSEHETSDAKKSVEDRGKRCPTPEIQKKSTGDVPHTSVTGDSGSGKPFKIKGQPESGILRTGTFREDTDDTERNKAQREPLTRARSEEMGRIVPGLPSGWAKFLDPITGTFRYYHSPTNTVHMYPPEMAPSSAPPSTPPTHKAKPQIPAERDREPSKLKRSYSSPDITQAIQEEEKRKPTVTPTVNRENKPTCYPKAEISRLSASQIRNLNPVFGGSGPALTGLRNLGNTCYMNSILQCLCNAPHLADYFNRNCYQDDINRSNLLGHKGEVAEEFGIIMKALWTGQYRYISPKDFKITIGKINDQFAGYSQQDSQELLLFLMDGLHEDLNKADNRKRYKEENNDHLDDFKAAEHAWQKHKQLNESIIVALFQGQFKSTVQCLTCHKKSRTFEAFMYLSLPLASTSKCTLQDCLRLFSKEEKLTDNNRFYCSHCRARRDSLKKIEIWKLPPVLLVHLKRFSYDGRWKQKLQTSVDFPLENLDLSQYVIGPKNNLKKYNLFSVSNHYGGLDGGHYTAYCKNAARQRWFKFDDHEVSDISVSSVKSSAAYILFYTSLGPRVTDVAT
Outline: as §1

USP9X = USP9X (UniProt Q93008)
USP9X, sequence (Q93008 whole entry): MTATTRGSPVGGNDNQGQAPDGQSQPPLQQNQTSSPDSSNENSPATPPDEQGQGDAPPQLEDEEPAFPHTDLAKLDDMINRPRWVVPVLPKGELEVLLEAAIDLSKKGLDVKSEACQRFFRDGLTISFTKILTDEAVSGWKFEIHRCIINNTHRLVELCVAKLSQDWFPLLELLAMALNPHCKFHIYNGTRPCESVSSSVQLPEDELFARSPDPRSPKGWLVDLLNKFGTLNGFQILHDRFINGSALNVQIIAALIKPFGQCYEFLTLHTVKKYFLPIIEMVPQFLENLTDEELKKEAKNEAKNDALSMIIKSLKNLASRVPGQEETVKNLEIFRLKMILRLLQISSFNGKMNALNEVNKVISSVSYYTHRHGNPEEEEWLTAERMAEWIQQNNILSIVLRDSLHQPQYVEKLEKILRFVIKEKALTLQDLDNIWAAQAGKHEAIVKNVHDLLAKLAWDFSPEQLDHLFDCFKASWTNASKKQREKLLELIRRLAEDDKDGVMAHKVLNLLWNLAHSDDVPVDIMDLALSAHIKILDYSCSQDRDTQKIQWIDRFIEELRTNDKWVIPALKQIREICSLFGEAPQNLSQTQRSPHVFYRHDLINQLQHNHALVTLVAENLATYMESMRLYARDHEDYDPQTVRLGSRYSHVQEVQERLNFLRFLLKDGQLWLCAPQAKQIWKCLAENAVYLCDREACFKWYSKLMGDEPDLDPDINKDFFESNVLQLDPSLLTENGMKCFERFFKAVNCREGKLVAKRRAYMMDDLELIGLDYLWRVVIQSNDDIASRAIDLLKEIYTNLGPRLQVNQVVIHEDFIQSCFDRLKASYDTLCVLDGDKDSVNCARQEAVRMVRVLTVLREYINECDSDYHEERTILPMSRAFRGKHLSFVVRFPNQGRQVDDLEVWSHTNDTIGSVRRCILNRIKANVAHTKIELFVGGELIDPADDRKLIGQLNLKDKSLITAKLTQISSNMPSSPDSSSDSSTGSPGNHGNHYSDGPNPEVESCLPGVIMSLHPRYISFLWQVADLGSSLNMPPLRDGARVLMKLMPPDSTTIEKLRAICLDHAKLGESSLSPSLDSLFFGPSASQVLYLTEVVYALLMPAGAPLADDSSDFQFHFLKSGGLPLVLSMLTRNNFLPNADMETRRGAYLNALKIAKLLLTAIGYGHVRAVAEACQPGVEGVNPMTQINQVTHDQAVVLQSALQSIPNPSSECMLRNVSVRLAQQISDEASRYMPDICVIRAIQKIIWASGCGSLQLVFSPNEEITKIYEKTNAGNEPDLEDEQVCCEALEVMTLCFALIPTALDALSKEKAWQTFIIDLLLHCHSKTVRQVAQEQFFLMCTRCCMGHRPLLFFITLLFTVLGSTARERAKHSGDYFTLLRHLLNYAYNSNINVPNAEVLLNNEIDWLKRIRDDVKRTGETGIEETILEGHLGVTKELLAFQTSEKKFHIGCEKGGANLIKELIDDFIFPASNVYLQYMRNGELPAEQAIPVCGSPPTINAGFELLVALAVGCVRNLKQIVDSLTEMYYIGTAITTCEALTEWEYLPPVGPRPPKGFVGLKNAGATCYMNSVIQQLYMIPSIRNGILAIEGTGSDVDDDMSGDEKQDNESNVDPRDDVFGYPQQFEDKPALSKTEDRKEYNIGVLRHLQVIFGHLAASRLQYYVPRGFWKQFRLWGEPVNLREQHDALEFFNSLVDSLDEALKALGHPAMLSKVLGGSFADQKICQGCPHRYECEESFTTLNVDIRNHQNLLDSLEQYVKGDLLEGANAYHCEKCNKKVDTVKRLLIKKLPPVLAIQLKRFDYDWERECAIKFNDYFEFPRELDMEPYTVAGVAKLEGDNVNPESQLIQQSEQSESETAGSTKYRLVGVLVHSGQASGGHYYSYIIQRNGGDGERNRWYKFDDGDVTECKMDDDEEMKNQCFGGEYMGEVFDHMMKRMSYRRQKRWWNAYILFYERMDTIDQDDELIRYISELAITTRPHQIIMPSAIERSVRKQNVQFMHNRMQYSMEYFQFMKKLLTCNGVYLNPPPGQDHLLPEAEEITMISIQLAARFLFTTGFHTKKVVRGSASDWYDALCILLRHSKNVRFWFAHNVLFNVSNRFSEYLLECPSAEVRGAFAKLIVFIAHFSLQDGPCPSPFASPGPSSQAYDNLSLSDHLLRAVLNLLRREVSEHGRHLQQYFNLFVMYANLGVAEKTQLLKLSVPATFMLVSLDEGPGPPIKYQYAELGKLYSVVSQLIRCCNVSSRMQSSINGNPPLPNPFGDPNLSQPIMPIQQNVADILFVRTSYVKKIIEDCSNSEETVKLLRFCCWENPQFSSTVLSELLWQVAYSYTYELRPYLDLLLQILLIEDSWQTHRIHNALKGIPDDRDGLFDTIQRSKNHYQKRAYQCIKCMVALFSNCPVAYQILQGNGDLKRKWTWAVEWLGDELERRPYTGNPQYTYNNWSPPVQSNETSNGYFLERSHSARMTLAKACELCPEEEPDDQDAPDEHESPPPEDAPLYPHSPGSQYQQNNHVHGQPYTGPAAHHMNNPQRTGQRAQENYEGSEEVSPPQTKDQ
Outline: as §1

UniProt O00487 = target: UniProt O00487
UniProt O00487, sequence (O00487 whole entry): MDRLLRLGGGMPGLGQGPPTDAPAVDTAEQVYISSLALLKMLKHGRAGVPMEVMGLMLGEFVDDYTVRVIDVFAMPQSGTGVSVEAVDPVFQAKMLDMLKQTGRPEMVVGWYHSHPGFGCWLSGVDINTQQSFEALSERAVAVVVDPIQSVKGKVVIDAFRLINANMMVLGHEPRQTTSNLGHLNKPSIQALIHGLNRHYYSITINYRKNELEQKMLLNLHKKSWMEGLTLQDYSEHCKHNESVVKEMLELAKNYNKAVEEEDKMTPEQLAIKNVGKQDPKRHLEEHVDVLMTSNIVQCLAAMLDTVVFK
Outline: as §1

Measured: log2 ratio of Biotin-Ahx-Ub-VS probe labelling

Cl.O=C(CCl)NCc1cc2c(nc1O)CCCC2
inactive: USP42 -0.448 | USP46 0.127 | USP48 -0.169 | USP5 0.0226 | USP54 0.773 | USP7 -0.155 | USP8 -0.3 | USP9X -0.309 | UniProt O00487 -0.0291
active: USP47 -1.45
